Results from PMC12136788.
Positions count from the first letter of the chain named. In all, about 24,000 sequences were measured (“enrichment r”: median about 0.99, highest 2% from about 3.7 on). The entries come from a sample that favours the highest values as a whole.

T1: UNK ZnF1-3 (human, UniProt Q9C0B0 31-174)
T1 sequence: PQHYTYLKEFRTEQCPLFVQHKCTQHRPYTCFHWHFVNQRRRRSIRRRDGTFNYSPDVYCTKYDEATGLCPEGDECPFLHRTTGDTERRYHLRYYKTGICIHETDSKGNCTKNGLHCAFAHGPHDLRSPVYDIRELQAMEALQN

B1: chr12:39756943:39756944:-_ENSG00000139116_ENST00000544797|hu_mus|hu_hu_hu_mus_False|48_78 (ssRNA)
RNA: GGGAGUUCUACAGUCCGACGAUCGGUUUGGCUGUUACCCCCAAGGGAAUCCUGCAAUAGUCUUGUUAGCUUAGAGUCUCUGUAAGGGACAUGUGUGGCUCUCUUGCUCUUGUCCCCCAAGGCGCUGAUUACAUUCCCAAGAGCCAACAGAGGAUUGAGCAUCA
B2: chr4:140309118:140309119:+_ENSG00000164134_ENST00000296543|hu_mus|FALSE|FALSE (ssRNA)
RNA: GGGAGUUCUACAGUCCGACGAUCGUAUCCAGGAGGCAUGAAAGCCAAAGCAUAAGGGAAAAGCUUAUGACAACUUGCUCUGUAGGCUUCGGCAGCUUCUUUACAGUCUCCUAGGCUACCAUCACACAAGGCUUCCAACACCUCCAACAGAGGAUUGAGCAUCA
B3: chr3:10015032:10015033:+_ENSMUSG00000027533_ENSMUST00000029046|mus_mus|mus_mus_mus_hu_True|1_58 (ssRNA)
RNA: GGGAGUUCUACAGUCCGACGAUCGUUUUUACCAUCACAAGUGAUGAUACAAUCUGGCUUGGCCAUUGCGCCCAUUUUCCUAAGAGCUAUUCCCACUCCUAGCUCCUUCAUGUAUUCAUCAAAGCCUUUGCUGUCCAUCAGGCGCAACAGAGGAUUGAGCAUCA
B4: 64658990_64660614_189_3pUTR_ENSMUSG00000024083_ENSMUST00000024889|mouse|control|control (ssRNA)
RNA: GGGAGUUCUACAGUCCGACGAUCAUCCAAUGAACUGGAACCUGAGGUGUUCUCCUUUGGAACAUCGUCUAGUUCCAACACUUCAUAGUCAUCACCAGCCCGACCCAAGCUUCUUUCAUGCCUGGUCAUACAUGGCUUAAAACUCAACAGAGGAUUGAGCAUCA
B5: 104713310_104714935_678_CDS_ENSG00000198431_ENST00000397736|human|control|control (ssRNA)
RNA: GGGAGUUCUACAGUCCGACGAUCAGCGACAUAGGAUGCUCCAACAACCAGGGUCUUACCCGGGCAGUAAGGCAAGGAGAAAAGAUCAUCACUGCUGAUGCAGUAUUCUUUGUCACCAGGGAUGCCCAAGUAACGUGGUCUUUCCAACAGAGGAUUGAGCAUCA
B6: chr11:4127340:4127341:+_ENSG00000167325_ENST00000300738|hu_mus|hu_hu_hu_mus_False|28_88 (ssRNA)
RNA: GGGAGUUCUACAGUCCGACGAUCGGCAUAGUCAGGGUGCUUCGUGGUCAAGGUUGCGGCUGUCUCAGCAGCCAGGGUGUCCAGUUCCACUGUGGUGACCCCACUAUACAAGCCUUGGAUUACUUUCAUGGUGAUCUGAGCAGGCAACAGAGGAUUGAGCAUCA
B7: 82880966_82885890_579_3pUTR_ENSMUSG00000000627_ENSMUST00000000641|mouse|control|control (ssRNA)
RNA: GGGAGUUCUACAGUCCGACGAUCGCUGGAAACUGGACACAUCAAUAACCCCGCACUUCGGAUCAAAAGCGAAGGUGCCACACGUGAGGAGGUGAGAGGCAUUGGCAAUGGCGAGAAUCUGGAUAAAAUUGUGACAUUCGUCCUCAACAGAGGAUUGAGCAUCA
B8: chr3:142455422:142455423:-_ENSMUSG00000004591_ENSMUST00000043812|mus_mus|motif|central (ssRNA)
RNA: GGGAGUUCUACAGUCCGACGAUCGGGAGAACAACAGAGUGACAGCCUAGGAGAAAAAAGGGAAAAACAAAACAAAAAUCGGAUAAAAUUCCAGCCCAGUGAAGAUCAUGAUUUGCAAACAGGCAUAUGGUAAGAGCGAUACAACAACAGAGGAUUGAGCAUCA
B9: chr7:74146866:74146867:+_ENSG00000077809_ENST00000416070|hu_hu|motif|central (ssRNA)
RNA: GGGAGUUCUACAGUCCGACGAUCUUCCUUUGCAAGUAAUAUCCUCUCCAGGCGAGGAAUUCCGUAAGUAGAUGGCCUUCGGAAAGGAAUUCCUUCAGGAAGUCCUUCUACAUAAAGAUCUUCAACAUGAGACUGGAAAAGAGGCAACAGAGGAUUGAGCAUCA
B10: chr14:49642940:49642941:-_ENSMUSG00000061244_ENSMUST00000162175|mus_mus|motif|central (ssRNA)
RNA: GGGAGUUCUACAGUCCGACGAUCUAAAGCAUAAUCAAUAUGCUCAAUACAUAAAAAUUCCACAAGAAUGGUAAAAAUUCGGAAGGCAUUCCUUGGUAAAUCAGAAGGAUCAGAAAGCCUAUGACAUCUUUCAAAGGCUUGUUUCAACAGAGGAUUGAGCAUCA
B11: 65373527_65373647_4270_3pUTR_ENSMUSG00000024589_ENSMUST00000163516|mouse|control|control (ssRNA)
RNA: GGGAGUUCUACAGUCCGACGAUCAGGGAGGCAGGAGCAAUCGCCACGAGUGAUAUUCGUGAAAAAAAAAAAAAAAAUGGAAACAAAACCAGAUGUGACCUCCAUAAAGUGCCUUCAGAAGGGACGCAGAUACAGCAAAGGAAGCAACAGAGGAUUGAGCAUCA
B12: chr3:142455422:142455423:-_ENSMUSG00000004591_ENSMUST00000043812|mus_mus|FALSE|FALSE (ssRNA)
RNA: B8 RNA with G80U, G81A
B13: 21140421_21141420_1149_CDS_ENSG00000141458_ENST00000269228|human|control|control (ssRNA)
RNA: GGGAGUUCUACAGUCCGACGAUCCUCCAUCCCAUGGACUGGAAAAUCUGAAAACACAGGAGUGAUGGUAAAAGGUGCCUGUCCAUUGUCCUUAUUGAACAUGUAUUCAAUCCAGUUGGUGGCAUUACAGGCGUCAGCGUCCUUCAACAGAGGAUUGAGCAUCA
B14: chr16:94690093:94690094:+_ENSMUSG00000040785_ENSMUST00000117648|mus_hu|mus_mus_mus_hu_True|68_98 (ssRNA)
RNA: GGGAGUUCUACAGUCCGACGAUCGGGCUGGGAUGACAGCAGACAGCCCUCGAUUCCAGGGGGAAAAAAAAAUAGCCGAUACUAAUUAAAAAGUGUUAAUGAUUUUUGAAAAUCAGAUUACAUCUAUAAAAGAUGAAAAGCAAACAACAGAGGAUUGAGCAUCA

Target: T1, UNK ZnF1-3
Assay: nsRBNS (natural sequence RNA bind-n-seq); RBNS binding buffer (assumed for nsRBNS): 25 mM Tris pH 7.5, 150 mM KCl, 3 mM MgCl2, 0.01% Triton X-100, 500 ug/ml BSA, 20 U/ml SUPERase-In, 4 C; UNK is unkempt and MSI1 is Musashi-1; names of the RNAs are library labels; protein concentration not given here; high values mean tight binding

| Binder | binding signal [enrichment R] |
| --- | --- |
| B1 | 0.772 |
| B2 | 0.414 |
| B3 | 0.728 |
| B4 | 0.333 |
| B5 | 1.69 |
| B6 | 0.876 |
| B7 | 2.22 |
| B8 | 5.45 |
| B9 | 0.729 |
| B10 | 0.426 |
| B11 | 6.96 |
| B12 | 4.59 |
| B13 | 0.935 |
| B14 | 3.34 |
